The source of these data is PubChem BioAssay (NCATS).

Values joined by “and” are separate entries in the source; they are usually repeats but may differ in a detail not shown here. Equal values may be shown once. Results filed as inconclusive are left out. Active and inactive are the calls of the source. Unless noted, calls follow the shape of the dose curve; as a rule, active = well fitted inhibition curve with a large enough effect; inconclusive = small, poorly fitted or top-dose-only effect; inactive = flat fitted curve, though single readings scatter. Some results are limits rather than exact numbers.

Experiment [1] in a line: AP1 Signaling Pathway (AID 357; active = well fitted curve in either direction with a large enough effect, not every such curve was filed as active; also: % is scaled to controls: 0 for no effect and ±100 for the full control effect). Summed up: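 ME-180 cells with beta-lactamase reporter under AP-1 response element, stimulated with EC50 EGF; compounds tested in titration series, 5 h at 37 °C. CCF4 substrate added 2.5 h at room temperature; 460/530 nm emission ratio gave %activity and AC50.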
Experiment [2] can be described thus: Stat Signaling Pathway (AID 446; active = well fitted curve in either direction with a large enough effect, not every such curve was filed as active;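 also: ME-180 cervical cancer cells given 40 pM IL-6 alongside compound; SIE-controlled beta-lactamase reporter measured as 460/530 nm FRET emission ratio; % is scaled to controls: 0 for no effect and ±100 for the full control effect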). The procedure, abridged: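 Screening format detects activators and inhibitors alike: ME-180 SIE-bla cells stimulated at 40 pM IL-6 for 5 hrs with compound, then dual-emission beta-lactamase read at 405 nm excitation.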
Experiment [3] addresses Glucocorticoid receptor (Homo sapiens) (UniProt P04150). Kind of experiment: GR-EFC Redistribution (AID 451; calls by dose curve; also: potency is read from the fitted curve at half-maximal effect). Conditions: CHO-K1 GR-EFC translocation, beta-gal luminescence, 2 h. The procedure, abridged:
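CHO-K1 cells stably expressing nuclear-localized β-gal enzyme acceptor and GR fused C-terminally to the enzyme donor fragment; ligand-driven nuclear translocation restores β-gal by complementation. Compounds titrated up to 46 uM final, 2 h at 37 °C; luminescence read.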

Experiment [4] deals with Mitogen-activated protein kinase 10 (Mus musculus) (UniProt Q61831). Kind of experiment: JNK3 AlphaScreen Assay (AID 530; active = well fitted curve in either direction with a large enough effect, not every such curve was filed as active;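 also: kinase came from lysate of stimulated human HepG2 cells; signal reports phosphorylation of biotinylated GST-cJun 1-79 at Ser73 with 10 µM ATP; % is scaled to controls: 0 for no effect and ±100 for the full control effect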). Summed up:
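JNK3 came from HepG2 lysates pre-activated with IL-1beta and TNF-alpha and phosphorylated biotinylated GST-cJun (1-79) at 10 uM ATP, pH 7.6, room temperature. Compounds were titrated. AlphaScreen signal used anti-phospho-cJun (Ser73) antibody.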

The nature of experiment [5]: qHTS Assay for Lipid Storage Modulators (AID 1519; calls by dose curve). The settings on record: Drosophila S3 cells, BODIPY lipid droplet/cell ratio, laser cytometry, cells loaded with oleic acid; for activity change, negative = inhibition: at 25.7 µM (top of the series). Summed up:
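Cells seeded at 5,000 per well were treated with compounds over a concentration series and loaded with oleic acid (400 uM, as added). Lipid droplet fluorescence (488 nm excitation, 500-530 nm channel) was read by laser-scanning cytometry and normalized to 20 uM Triacsin C.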
For orientation: Quantitative high-throughput screening tests each substance at several concentrations.

For experiment [6], the target named is Ubiquitin carboxyl-terminal hydrolase 1 (Homo sapiens) (UniProt O94782). Put plainly: Inhibitors of USP1/UAF1: Pilot qHTS (AID 504865).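 Also: rhodamine fluorescence freed from ubiquitin-rhodamine substrate followed over time; top concentration of the series differs between compounds; % is scaled to controls: 0 for no effect and ±100 for the full control effect; nearly all actives have a fitted effect of over 35% in size.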 Summed up:
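In 50mM HEPES pH 7.8 containing 0.5mM EDTA, 1mM TCEP, 0.1 mg/ml BSA and 0.01% Tween-20, 1nM USP1/UAF1 is exposed to compound for 15 min, then Ub-Rho (150nM final) is added and fluorescence is read over time.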

Experiment [7] is described as follows: qHTS profiling for inhibitors of Plasmodium falciparum proliferation (AID 504749). Also: nearly all actives have a fitted effect of over 60% in size. Also: potency is read from the fitted curve at half-maximal effect.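 As to activity, negative = inhibition: 0% = DMSO vehicle and full inhibition = artemisinin control.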 The settings on record: P. falciparum in erythrocytes, SYBR Green DNA, 72 h, at 12.8 µM (top of the series). The procedure, abridged:
(§1)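 P. falciparum-infected erythrocytes (0.3% parasitemia, 2.5% hematocrit final) were exposed to compounds for 72 h at 37 C in 5% CO2, then lysed with SYBR Green buffer overnight at room temperature; parasite DNA fluorescence was normalized to artemisinin and DMSO controls.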

The test system of experiment [8] is C2A. The description is as above. Conditions: P. falciparum in erythrocytes, SYBR Green DNA, 72 h; series mostly up to 12.8 µM. The procedure, abridged: as §1
Experiment [9] concerns CP191. The description is as above. Conditions: P. falciparum in erythrocytes, SYBR Green DNA, 72 h; series mostly up to 12.8 µM. The procedure, abridged:
as §1

The test system of experiment [10] is CP217. The description is as above. The settings on record: P. falciparum in erythrocytes, SYBR Green DNA, 72 h; series mostly up to 12.8 µM. The procedure, abridged:
as §1

Experiment [11] deals with CP238. The description is as above. The settings on record: P. falciparum in erythrocytes, SYBR Green DNA, 72 h; series mostly up to 12.8 µM. Summed up:
as §1

Experiment [12] deals with CP250. The experiment is described as above. The settings on record: P. falciparum in erythrocytes, SYBR Green DNA, 72 h; series mostly up to 12.8 µM. The procedure, abridged: as §1
Experiment [13] relates to CP256. Described as above. Conditions: P. falciparum in erythrocytes, SYBR Green DNA, 72 h; series mostly up to 12.8 µM. The procedure, abridged:
as §1

Experiment [14] has as its system FAB9. Described as above. Conditions: P. falciparum in erythrocytes, SYBR Green DNA, 72 h; series mostly up to 12.8 µM. The procedure, abridged: as §1
Experiment [15] has as its system JCK. Described as above. Conditions: P. falciparum in erythrocytes, SYBR Green DNA, 72 h; series mostly up to 12.8 µM. Summed up:
as §1

Experiment [16] has as its system PC49. Described as above. The settings on record: P. falciparum in erythrocytes, SYBR Green DNA, 72 h; series mostly up to 12.8 µM. Summed up: as §1
The subject of experiment [17] is SC27B. Described as above. The settings on record: P. falciparum in erythrocytes, SYBR Green DNA, 72 h; series mostly up to 12.8 µM. Summed up: as §1
Experiment [18] can be described thus: NFAT Signaling Pathway (AID 444; active = well fitted curve in either direction with a large enough effect, not every such curve was filed as active;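 also: carbachol stimulus at about its EC50 of 1 µM final; % is scaled to controls: 0 for no effect and ±100 for the full control effect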). The settings on record: Jurkat NFAT-bla M1, carbachol, beta-lactamase ratio, 5 h. The procedure, abridged: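 Jurkat cells carrying an NFAT-driven β-lactamase reporter and co-transfected muscarinic M1 receptor were treated with compound plus carbachol (1 uM final, an EC50 level) for 5 h at 37 °C. CCF4 loading followed for 1 h at RT; 460/530 nm ratio gave %activity.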

The target of experiment [19] is Glucocorticoid receptor (Homo sapiens) (UniProt P04150). Kind of experiment: GR-GFP Redistribution (AID 450;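 active = compounds whose dose series gives a full or clear partial fitted curve of increased nuclear translocation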; also: potency is read from the fitted curve at half-maximal effect). The settings on record: U2OS GR-GFP nuclear translocation, laser cytometry, 2 h.
Experiment [20] addresses 3',5'-cyclic-AMP phosphodiesterase 4B (Homo sapiens) (UniProt Q07343). Put plainly: qHTS Assay for Inhibitors of PDE-IV (AID 607; active = well fitted activation curve with a large enough effect in the main read-out, with a control signal flat, not every such curve was filed as active; also: % of control where 0% means no effect). The procedure, abridged: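 The readout is membrane depolarisation from a cAMP-sensing CNG channel, detected with a potential dye at ex 535/em 590. Cells were HEK293-derived (endogenous PDE-IV) at 1000 cells/well, titrated up to 22.9 uM final.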

Setting [21] is: measured here: cell count channel max response.
Setting [22] is: measured here: lipid channel max response.

Chain of Ubiquitin carboxyl-terminal hydrolase 1 (Homo sapiens) (O94782 whole entry, looked up): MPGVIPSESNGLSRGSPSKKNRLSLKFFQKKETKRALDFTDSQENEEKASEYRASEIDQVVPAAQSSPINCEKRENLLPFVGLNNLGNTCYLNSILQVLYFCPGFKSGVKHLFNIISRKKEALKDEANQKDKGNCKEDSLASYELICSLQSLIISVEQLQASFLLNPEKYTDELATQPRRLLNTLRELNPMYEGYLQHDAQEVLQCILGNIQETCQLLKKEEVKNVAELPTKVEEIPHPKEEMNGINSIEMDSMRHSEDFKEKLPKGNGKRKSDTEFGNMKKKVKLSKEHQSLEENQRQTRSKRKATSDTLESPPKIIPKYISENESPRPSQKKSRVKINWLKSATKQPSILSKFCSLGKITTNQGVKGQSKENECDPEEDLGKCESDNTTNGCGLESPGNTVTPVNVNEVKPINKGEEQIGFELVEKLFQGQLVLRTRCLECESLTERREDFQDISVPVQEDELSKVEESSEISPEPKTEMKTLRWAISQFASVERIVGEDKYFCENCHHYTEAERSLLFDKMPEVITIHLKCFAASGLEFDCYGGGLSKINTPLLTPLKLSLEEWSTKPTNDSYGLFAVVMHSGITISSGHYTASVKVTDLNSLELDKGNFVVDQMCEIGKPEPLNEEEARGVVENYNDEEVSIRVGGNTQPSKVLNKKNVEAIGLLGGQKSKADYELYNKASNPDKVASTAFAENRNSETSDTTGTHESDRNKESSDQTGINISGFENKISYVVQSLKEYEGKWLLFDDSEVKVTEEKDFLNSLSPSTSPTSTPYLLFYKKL
Chain of Glucocorticoid receptor (Homo sapiens) (P04150 whole entry, looked up, the tested form may be a part): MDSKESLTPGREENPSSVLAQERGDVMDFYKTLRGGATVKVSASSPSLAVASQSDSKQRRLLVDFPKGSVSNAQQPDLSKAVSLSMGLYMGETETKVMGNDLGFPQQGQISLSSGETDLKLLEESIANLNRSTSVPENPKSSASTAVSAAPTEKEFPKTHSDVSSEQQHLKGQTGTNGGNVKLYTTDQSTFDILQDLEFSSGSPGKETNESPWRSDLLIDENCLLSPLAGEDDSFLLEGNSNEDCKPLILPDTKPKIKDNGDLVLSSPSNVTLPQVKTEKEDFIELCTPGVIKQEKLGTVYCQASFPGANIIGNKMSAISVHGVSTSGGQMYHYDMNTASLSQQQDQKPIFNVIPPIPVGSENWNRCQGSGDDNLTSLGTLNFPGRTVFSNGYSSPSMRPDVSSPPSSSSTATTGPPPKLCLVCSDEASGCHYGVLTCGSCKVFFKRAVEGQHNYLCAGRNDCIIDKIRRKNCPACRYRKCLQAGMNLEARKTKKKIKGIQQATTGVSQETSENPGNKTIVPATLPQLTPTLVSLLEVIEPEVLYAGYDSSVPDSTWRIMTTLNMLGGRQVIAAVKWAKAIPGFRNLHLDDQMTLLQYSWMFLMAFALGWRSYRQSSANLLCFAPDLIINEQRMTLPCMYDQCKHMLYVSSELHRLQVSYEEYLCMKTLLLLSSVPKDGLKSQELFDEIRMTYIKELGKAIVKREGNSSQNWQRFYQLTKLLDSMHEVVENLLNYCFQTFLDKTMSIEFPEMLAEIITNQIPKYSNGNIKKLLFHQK
Chain of 3',5'-cyclic-AMP phosphodiesterase 4B (Homo sapiens) (Q07343 whole entry, looked up): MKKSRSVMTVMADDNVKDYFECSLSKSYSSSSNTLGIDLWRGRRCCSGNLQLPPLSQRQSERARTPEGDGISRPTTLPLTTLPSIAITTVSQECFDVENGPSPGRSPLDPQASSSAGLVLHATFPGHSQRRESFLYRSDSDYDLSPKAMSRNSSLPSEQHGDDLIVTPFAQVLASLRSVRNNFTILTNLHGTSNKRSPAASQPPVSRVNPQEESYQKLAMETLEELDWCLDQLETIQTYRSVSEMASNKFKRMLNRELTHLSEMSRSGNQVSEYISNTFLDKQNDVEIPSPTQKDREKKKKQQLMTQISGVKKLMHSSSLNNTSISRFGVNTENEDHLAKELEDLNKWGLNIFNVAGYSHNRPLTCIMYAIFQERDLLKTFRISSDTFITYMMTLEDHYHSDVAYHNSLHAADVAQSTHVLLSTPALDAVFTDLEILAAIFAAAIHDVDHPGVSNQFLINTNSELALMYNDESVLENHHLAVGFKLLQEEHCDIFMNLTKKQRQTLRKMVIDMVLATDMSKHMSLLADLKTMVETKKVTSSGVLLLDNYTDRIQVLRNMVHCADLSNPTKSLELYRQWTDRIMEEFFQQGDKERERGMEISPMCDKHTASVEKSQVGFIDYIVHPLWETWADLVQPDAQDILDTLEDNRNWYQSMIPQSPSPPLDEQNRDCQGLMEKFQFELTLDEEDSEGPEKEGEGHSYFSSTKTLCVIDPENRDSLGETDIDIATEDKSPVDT

For `CC[C@H](Cc1c(I)cc(I)c(N)c1I)C(=O)O`, the result in experiment [1] and in experiment [2] was inactive. Further, the Potency in [3] was > 20.6 µM (inactive). Further, the Potency result in experiment [4], in experiment [6], in experiment [8], in [9], in experiment [10] and in [11] was “inactive” each time. Further, the Potency result in experiment [12], in [13], in [14], in experiment [15], in [16] and in experiment [17] was “inactive” in each case. In experiment [5], the activity change, negative = inhibition is 0.772% (inactive). The results for the max response in experiment [5] (setting [21]) and in [5] (setting [22]) were -5.23% and -5.12%, respectively. The activity, negative = inhibition is 7.39% (inactive) in experiment [7] (parasite line A) and 11.4% (inactive) in experiment [7] (parasite line B).
Take `CC(C)(C)NC[C@H](O)COc1cccc2c1C[C@@H](O)[C@@H](O)C2`: the molecule was called inactive in [1], in experiment [2] and in experiment [20]. In addition, the activity change, negative = inhibition in [18] (at 17.2 µM (top of the series) unless noted) was -3.7% (inactive); in experiment [5] it was -2.96% (inactive). The Potency in [19] and in [3] was > 20.6 µM (inactive) throughout. Further, the max response in experiment [5] (setting [21]) was -8.96%; in [5] (setting [22]), -13.2%. In addition, the Potency result in [6], in experiment [8], in experiment [9], in experiment [10], in [11] and in [12] was “inactive” throughout. The Potency result in experiment [13], in experiment [14], in [15], in experiment [16] and in experiment [17] was “inactive” each time. Besides, the activity, negative = inhibition in [7] (parasite line A) was 4.79% (inactive); in [7] (parasite line B) it was 2.07% (inactive).
With `CCOC(=O)O[C@]1(C(=O)COC(=O)CC)CC[C@@H]2[C@@H]3CCC4=CC(=O)C=C[C@@]4(C)[C@H]3[C@H](O)C[C@]21C`, the result in experiment [1], in [2] and in experiment [20] was inactive. For the same molecule, the Potency in experiment [19] is 0.00356 µM (active). Moreover, the Potency entry in experiment [4], in [6], in experiment [8], in experiment [9], in experiment [10] and in [11] was “inactive” in each case. Also, the Potency result in experiment [12], in experiment [13], in experiment [14], in [15], in experiment [16] and in experiment [17] was “inactive” in each case. In addition, the activity change, negative = inhibition in [5] is -3.74% (inactive). Besides, the max response in experiment [5] (setting [21]) is -6.91%; in [5] (setting [22]) it was -11.8%. Besides, the figures for the activity, negative = inhibition in experiment [7] (parasite line A) and in [7] (parasite line B) were 4.34% (inactive) and 0.379% (inactive), respectively.
For `COC(=O)Nc1nc2ccc(SC(C)C)cc2[nH]1`, the call in [1], in [2] and in experiment [20] was inactive. Besides, the Potency in experiment [19] and in [3] was > 20.6 µM (inactive) each time. The Potency result in experiment [4] and in [6] was “inactive” in each case. In addition, the activity change, negative = inhibition in experiment [5] was -1.67% (inactive). The max response is -2.31% in experiment [5] (setting [21]) and -4.22% in experiment [5] (setting [22]).
As to `Clc1ccc(CC[C@H](Cn2ccnc2)Sc2c(Cl)cccc2Cl)cc1`, the call in experiment [1] and in experiment [2] was inactive. The Potency was > 20.6 µM (inactive) in [19], > 20.6 µM (inactive) in experiment [3], 3.55 µM (active) in experiment [10] and 3.98 µM (active) in experiment [17]. Also, the Potency entry in experiment [4] is “inactive”. Moreover, in [5], the activity change, negative = inhibition is 3.47% (inactive). The max response is -3.86% in [5] (setting [21]) and -6.78% in [5] (setting [22]).
Regarding `CC(=O)O[C@@H]1C(=O)[C@@]2(C)[C@H](O)C[C@H]3OC[C@]3(OC(C)=O)[C@@H]2[C@H](OC(=O)c2ccccc2)[C@@]2(O)C[C@H](OC(=O)[C@@H](O)[C@@H](NC(=O)c3ccccc3)c3ccccc3)C(C)=C1C2(C)C` (stereo in doubt), the call in experiment [1], in [2] and in [20] was inactive. Moreover, the activity change, negative = inhibition is 6.42% (inactive) in [18] (at 17.2 µM (top of the series)), 6.57% (inactive) in experiment [18] (at 38 µM (top of the series)) and -8.68% (inactive) in experiment [5]. For the same molecule, the Potency in experiment [19] is > 46 µM (inactive) and > 20.6 µM (inactive); in experiment [3] it was > 46 µM (inactive) and > 20.6 µM (inactive). Also, the Potency entry in [4] is “inactive”. Further, the max response was -5.62% in [5] (setting [21]) and -13.6% in experiment [5] (setting [22]).
